Laboratory results as given in PubChem BioAssay AID602449 (Sanford-Burnham Center for Chemical Genomics, 2012).
The whole screen tested about 360,000 compounds, of which about 5,000 (1.4%) were called active.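 Rule for the calls: active = inhibition of 50% or more, scaled per plate between neutral and stimulator controls; inactive = the rest.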 What follows is part of a selection rich in actives, with near analogues and random picks from the rest.

Experiment: mitochondrial permeability transition pore inhibitors, primary screen, biochemical, isolated mouse mitochondria, absorbance (AID 602449);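 note: 0% = DMSO wells given calcium and 100% = 1 mM EGTA wells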
Details: Ca2+ swelling absorbance, 30 min, at 10 µM, stronger effect = higher value

Question: For Cc1nc(-c2nnc(SCC(=O)Nc3cc(C(F)(F)F)cc(C(F)(F)F)c3)n2C)cs1, which inhibition is on record?
Answer: The inhibition was 4.6% (inactive).

Question: With CC1=C(C/C=C(\C)CCCC(C)CCCC(C)CCCC(C)C)C(=O)c2ccccc2C1=O (configuration not stated) as the molecule, how does the inhibition read?
Answer: Its inhibition is -2.2% (inactive).

Question: With c1ccc2c(c1)C(=NC1CCCCC1)NC2=NC1CCCCC1 as the molecule, how does the inhibition read?
Answer: Its inhibition is 67.5% (active).

Question: For Fc1cc(Br)ccc1NC(=S)Nc1cccnc1, which inhibition is on record?
Answer: Its inhibition is 12.7% (inactive).

Question: With Cc1cc(C)nc(NS(=O)(=O)c2ccc(N/C=C\C(=O)c3cccs3)cc2)n1 as the molecule, how does the inhibition read?
Answer: The inhibition was -0.9% (inactive).

Question: Which inhibition does the source give for O=C(c1cccc(N2CCCC2=O)c1)N1CCOCC1 here?
Answer: The inhibition was -0.5% (inactive).

Question: For COc1ccc(CC(=O)Nc2nc(-c3ccc(F)c(F)c3)cs2)cc1OC, which inhibition is on record?
Answer: The inhibition was 108% (active).

Question: With CCn1cc(CN2CCC(C(=O)Nc3cccc(-c4cccc(Cl)c4)c3)CC2)c(C)n1 as the molecule, how does the inhibition read?
Answer: Its inhibition is 0.6% (inactive).

Question: Which inhibition does the source give for COc1ccc(NC(=O)C(=O)NCC(c2ccco2)N2CCc3ccccc3C2)cc1 (configuration not stated) here?
Answer: Its inhibition is 0.5% (inactive).

Question: For Cc1ccc(NC(=O)Nc2nnc(-c3ccncc3)s2)cc1, which inhibition is on record?
Answer: Its inhibition is 77.2% (active).

Question: With O=C(Nc1ccccc1)Nc1nnc(COc2ccccc2F)s1 as the molecule, how does the inhibition read?
Answer: The inhibition was 69.5% (active).

Question: For S=C(NCc1ccco1)Nc1ccc2c(c1)OCCO2, which inhibition is on record?
Answer: Its inhibition is -2.6% (inactive).

Question: With Cc1ccc(-n2c(C)cc(C(=O)CSc3nnc4ccccn34)c2C)cc1 as the molecule, how does the inhibition read?
Answer: The inhibition was 5% (inactive).

Question: For Cn1c(=O)c(=O)n(C)c2cc(S(=O)(=O)NCCN3CCN(c4ccccc4F)CC3)ccc21, which inhibition is on record?
Answer: Its inhibition is 1.9% (inactive).

Question: With Cc1cc(C)n(CCNS(=O)(=O)c2ccc(Cl)cc2)n1 as the molecule, how does the inhibition read?
Answer: Its inhibition is 0% (inactive).

Question: Which inhibition does the source give for Cc1cc(C(=O)CSc2nc(N)cc(=O)[nH]2)c(C)n1CCc1ccc(Cl)cc1 here?
Answer: Its inhibition is -9% (inactive).

Question: Which inhibition does the source give for CN(Cc1nc2ccccc2c(=O)[nH]1)Cc1cc(=O)oc2ccc3ccccc3c12 here?
Answer: The inhibition was -0.3% (inactive).

Question: With COCCn1c(SCC(=O)Nc2cc(OC)ccc2OC)nc2c(c1=O)SC(C)C2 (configuration not stated) as the molecule, how does the inhibition read?
Answer: The inhibition was 1.2% (inactive).

Question: With O=C(Nc1ccc2cn[nH]c2c1)c1ccc(S(=O)(=O)N2CCOCC2)cc1 as the molecule, how does the inhibition read?
Answer: The inhibition was -4.1% (inactive).

Question: For COc1cc(C(=O)NCC(=O)N2CC=C(c3ccccc3)CC2)cc(OC)c1OC, which inhibition is on record?
Answer: The inhibition was 0% (inactive).

Question: Which inhibition does the source give for COc1ccc(NC(=O)c2cccc(Cl)c2)c[n+]1[O-] here?
Answer: Its inhibition is 1.1% (inactive).

Question: For Cc1ccc(C(=O)NC2CCN(C(=O)Nc3ccc(F)cc3)CC2)cc1, which inhibition is on record?
Answer: The inhibition was -0.9% (inactive).

Question: With c1ccc(-c2cn3c(n2)CCc2ccc4cccnc4c2-3)cc1 as the molecule, how does the inhibition read?
Answer: The inhibition was -2% (inactive).

Question: With CCCCn1c(N)c(N(CC(C)C)C(=O)c2cccc(S(=O)(=O)N3CC(C)OC(C)C3)c2)c(=O)[nH]c1=O (configuration not stated) as the molecule, how does the inhibition read?
Answer: Its inhibition is 6.1% (inactive).

Question: For CC(C)C(=O)N1c2ccccc2NC2=C(C(=O)CCC2)C1c1ccc(N(C)C)cc1 (configuration not stated), which inhibition is on record?
Answer: The inhibition was 0.8% (inactive).

Question: Which inhibition does the source give for Cc1ccc2c(c1)C1CN(C)CCC1N2S(=O)(=O)c1cccc(F)c1 (configuration not stated) here?
Answer: Its inhibition is 0.2% (inactive).

Question: For Cc1c(C)c(C)c(S(=O)(=O)N2CCC3(CC2)OCCO3)c(C)c1C, which inhibition is on record?
Answer: The inhibition was -0.6% (inactive).

Question: With N=c1n(CCc2ccccc2)c2ccccc2n1Cc1ccccc1F as the molecule, how does the inhibition read?
Answer: Its inhibition is 8.3% (inactive).

Question: Which inhibition does the source give for CN(C)CCn1c2c(c(SCC(=O)NCc3ccccc3)nc1=O)CCC2 here?
Answer: The inhibition was -1% (inactive).

Question: Which inhibition does the source give for CN(Cc1cccs1)C(=O)Cc1c[nH]c2ccccc12 here?
Answer: The inhibition was 0.8% (inactive).

Question: Which inhibition does the source give for O=C(CCN1C(=O)C2CCCCC2C1=O)Nc1ccc(OC(F)F)cc1 (configuration not stated) here?
Answer: Its inhibition is -2% (inactive).

Question: Which inhibition does the source give for O=C(C/C(=N\NC(=O)c1ccccc1Br)C(F)(F)F)c1cccs1 here?
Answer: The inhibition was 59.2% (active).

Question: For CC(C)c1ccccc1OCC(O)CN(CC(O)COc1cccc2ccccc12)C(C)C (configuration not stated), which inhibition is on record?
Answer: The inhibition was 61.5% (active).

Question: For Nc1nnc(SCC(=O)Nc2ccc3nc(SCC(=O)Nc4ccccc4)sc3c2)s1, which inhibition is on record?
Answer: The inhibition was 95.5% (active).

Question: For N#CC1=C(N)Oc2cc(N)ccc2C1c1ccccc1 (configuration not stated), which inhibition is on record?
Answer: Its inhibition is -0.1% (inactive).

Question: With Cn1c(=O)c2cc(NC(=O)NCCc3cccs3)ccc2n1Cc1cccc(C(F)(F)F)c1 as the molecule, how does the inhibition read?
Answer: Its inhibition is 3.3% (inactive).

Question: With COc1ccc(-n2c(C)cc(C(=O)COC(=O)c3cc(OC)c(OC)cc3NC(=O)c3cccs3)c2C)cc1 as the molecule, how does the inhibition read?
Answer: Its inhibition is 3.8% (inactive).

Question: With COc1ccc(NC(=O)COC(=O)C2COc3ccccc3O2)cc1 (configuration not stated) as the molecule, how does the inhibition read?
Answer: The inhibition was -0.6% (inactive).

Question: For COc1ccc(C(=O)O)cc1S(=O)(=O)NC1CCN(Cc2ccccc2)CC1, which inhibition is on record?
Answer: Its inhibition is -1% (inactive).

Question: With O=C(NCCOc1ccccc1F)Nc1ccc(Br)cc1 as the molecule, how does the inhibition read?
Answer: Its inhibition is 87.9% (active).

Question: With O=C(Nc1cccc(Br)c1)C1CC(=O)N(C2CCCC2)C1 (configuration not stated) as the molecule, how does the inhibition read?
Answer: The inhibition was -0.1% (inactive).

Question: Which inhibition does the source give for O=C(NCCN1C(=O)S/C(=C\c2cccnc2)C1=O)c1cccc(OC(F)F)c1 here?
Answer: Its inhibition is 2.4% (inactive).

Question: With COc1cc(C(=O)NCc2ccc3c(c2)cc(C)n3C)cc(OC)c1OC as the molecule, how does the inhibition read?
Answer: The inhibition was 1.2% (inactive).

Question: For O=C(Nc1cccc(S(=O)(=O)Nc2ccc(Cl)cc2)c1)c1ccc2c(c1)OCCO2, which inhibition is on record?
Answer: The inhibition was 77.8% (active).

Question: Which inhibition does the source give for CN(C)C(CNC(=O)c1cc2ccccc2o1)c1ccccc1 (configuration not stated) here?
Answer: Its inhibition is 0.1% (inactive).

Question: For Cc1ccc2c(=O)cc(C(=O)NCCc3ccc(S(N)(=O)=O)cc3)oc2c1C, which inhibition is on record?
Answer: The inhibition was -0.4% (inactive).

Question: Which inhibition does the source give for COc1ccccc1CSc1ncc(-c2ccc([N+](=O)[O-])cc2)[nH]1 here?
Answer: The inhibition was 24.2% (inactive).
